Reference: PubChem BioAssay AID1159580 (chemical genetic matrix, 2015)
About 2,000 (36%) of roughly 5,500 compounds were called active. Not shown: some 18% with an inconclusive outcome. No stated cut-off is given here; in the data, active means normalized growth mostly below about 0.91 (no sharp cut-off); inconclusive means no clear call, values can overlap the other calls; inactive means mostly above about 0.92. The list shows a part of the results.

Assay: chemical genetic growth profiling, strain panel (AID 1159580);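 further: tested at 20 µM; growth read once vehicle control cultures reached saturation at 30 °C; 1 = growth at the plate median or of vehicle wells; lower values mean less growth of the strain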
Settings: S. cerevisiae deletion strains, growth OD
[1] = locus YAL040C, strain CLN3, hits give low values
[2] = locus YCL061C, strain MRC1 (second series), hits give low values
[3] = locus YDR363W, strain ESC2, hits give low values
[4] = locus YER002W, strain NOP16, hits give low values
[5] = locus YNL175C, strain NOP13, hits give low values
[6] = locus YNL197C, strain WHI3, hits give low values
[7] = locus YNL224C, strain SQS1, hits give low values
[8] = locus YOR083W, strain WHI5 (second series), hits give low values

Measured: normalized growth

C[N+]1(C)CCN(c2ccccc2)CC1
inactive: [2] 1 | [3] 1.04 | [4] 0.961 | locus YGR078C, strain PAC10, hits give low values 1 | locus YNL128W, strain TEP1, hits give low values 0.997 | [5] 0.974 | [6] 0.958 | [7] 1 | [8] 0.979 | locus YPL241C, strain CIN2, hits give low values 1
active: [1] 0.873

C[N+]1(C)CCC(OC(=O)C(c2ccccc2)c2ccccc2)CC1
inactive: [1] 1.08 | [2] 0.992 | [3] 0.956 | [4] 0.999 | locus YMR263W, strain SAP30, hits give low values 0.987 | locus YMR307W, strain GAS1, hits give low values 0.988 | locus YNL153C, strain GIM3, hits give low values 1.01 | [5] 1.01 | [6] 1.03 | [7] 1.01 | locus YNL322C, strain KRE1, hits give low values 0.915 | [8] 1.02
